Rows were chosen to be rich in hits. Some 11% of all compounds tested hit in one or more screens of this group.
HEK293 tox: cytotoxic compounds in HEK 293 cells | HEK 293 viability, ATP luminescence (CellTiter-Glo), 48-72 h | Potency, µM (series often up to 115 µM), without a hit: at the highest dose activity change, negative = cytotoxicity, most hits filed as inhibitors | hit rate 6.6% among 94,000; further: nearly all actives have a fitted effect of over 60% in size
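HEK 293 cells at 250 cells/well were exposed to compounds by pintool transfer for 48 or 72 hr at 37 degree Celsius, 5% CO2. Viability was read as ATP-coupled luminescence with CellTiter-Glo after 10 min at room temperature.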
FLuc inh: Photinus pyralis luciferase inhibition. purified P. pyralis luciferase, luminescence, biochemical. Potency, µM (titrated, usually from 115 µM), actives largely listed as inhibitors. hit rate 2.5% among 76,000. AID 1347043; further: nearly all actives have a fitted effect of over 65% in size
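Purified P. pyralis luciferase (10nM final) in 50mM Tris acetate pH 7.5, 10mM Mg acetate, 0.01% Tween-20, 0.05% BSA with 10uM D-luciferin and 10uM ATP. Compounds titrated qHTS. Luminescence imaged on CCD.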
NPR1 antag: human Npr1 receptor antagonism. HEK293 hNpr1 GloSensor cGMP, ANP-stimulated luminescence. Potency, µM (titrated, usually from 46.3 µM), for the others: top-dose activity change, negative = inhibition, usual class: inhibitors. hit rate 1.6% among 76,000. AID 1347048; calls by dose curve; further: nearly all actives have a fitted effect of over 60% in size
Target sequence (P16066 whole entry, looked up): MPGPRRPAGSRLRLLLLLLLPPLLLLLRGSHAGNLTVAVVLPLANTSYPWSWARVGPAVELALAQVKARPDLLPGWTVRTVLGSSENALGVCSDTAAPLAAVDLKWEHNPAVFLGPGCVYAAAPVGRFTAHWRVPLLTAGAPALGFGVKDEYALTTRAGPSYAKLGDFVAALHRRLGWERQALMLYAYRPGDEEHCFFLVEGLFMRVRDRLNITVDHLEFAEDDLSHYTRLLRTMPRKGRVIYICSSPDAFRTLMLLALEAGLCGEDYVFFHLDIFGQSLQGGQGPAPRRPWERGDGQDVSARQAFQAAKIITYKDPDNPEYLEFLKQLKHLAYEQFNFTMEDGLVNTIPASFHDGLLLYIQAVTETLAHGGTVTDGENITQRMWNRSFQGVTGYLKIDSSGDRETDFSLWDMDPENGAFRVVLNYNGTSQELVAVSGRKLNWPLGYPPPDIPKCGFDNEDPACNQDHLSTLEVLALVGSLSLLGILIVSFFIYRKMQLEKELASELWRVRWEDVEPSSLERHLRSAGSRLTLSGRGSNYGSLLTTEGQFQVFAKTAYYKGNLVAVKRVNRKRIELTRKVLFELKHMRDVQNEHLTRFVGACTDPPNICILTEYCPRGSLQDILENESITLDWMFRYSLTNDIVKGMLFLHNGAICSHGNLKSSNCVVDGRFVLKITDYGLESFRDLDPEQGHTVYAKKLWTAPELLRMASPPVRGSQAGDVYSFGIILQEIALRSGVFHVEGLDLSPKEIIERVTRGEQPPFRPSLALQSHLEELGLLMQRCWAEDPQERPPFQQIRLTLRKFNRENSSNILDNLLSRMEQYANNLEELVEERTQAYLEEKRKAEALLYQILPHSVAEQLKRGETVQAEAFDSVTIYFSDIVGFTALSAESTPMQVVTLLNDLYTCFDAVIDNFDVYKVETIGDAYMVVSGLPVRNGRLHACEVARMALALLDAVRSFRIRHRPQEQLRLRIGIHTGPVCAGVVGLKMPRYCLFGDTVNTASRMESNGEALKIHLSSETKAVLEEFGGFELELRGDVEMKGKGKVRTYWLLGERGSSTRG
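Compound pre-incubated 30 min at room temperature on GloSensor-loaded HEK293 cells stably carrying hNpr1 and the pGS-40F cGMP biosensor. Stimulation uses hNppA at 0.1 nM final; luminescence is taken at baseline and 20 min post-agonist.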
3T3 cytotox: kills NIH 3T3 cells. NIH 3T3 viability, CellTiter-Glo ATP luminescence, 48-72 h. hit rate 4.3% among 94,000. Potency, µM (series often up to 96.7 µM), for inactives: at the highest dose activity change, negative = cytotoxicity, most hits filed as inhibitors. AID 1345082; further: nearly all actives have a fitted effect of over 55% in size
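Cytotoxicity was measured by CellTiter-Glo ATP luminescence after 48 or 72 h compound exposure at 37 °C. Mouse NIH 3T3 fibroblasts were seeded at 400 cells/well and dosed by 23 nL pin transfer.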
* hit, by the source's call; [ ] = remark or other dose. Unless noted, the call rests on the fitted dose curve; in most records, active means well fitted curve in the direction sought with a large enough effect; inconclusive means small, poorly fitted or top-dose-only effect, or another doubt; inactive means no such curve, though single readings can be large; an effect the other way counts as inactive or inconclusive. On the % scale 0 is the no-effect control and ±100 the full control effect; potency means the concentration at half of the fitted maximal effect.

What do the screens show for `Cc1ccc(-c2cc3c(=O)n(CCNC(=O)c4cc(Cl)ccc4F)ccn3n2)cc1C`?
HEK293 tox: 0%; FLuc inh: inactive; NPR1 antag: -1%; 3T3 cytotox: 1%

Results for Cc1ccsc1C(=O)Nc1ccc(-c2nnc3n2CCCC3)cc1 ?
HEK293 tox: -27%; FLuc inh: 35µM*; NPR1 antag: 2%; 3T3 cytotox: inconclusive

Results for CC(=O)c1ccc(NC(=O)O[C@@H]2CO[C@H]3[C@@H]2OC[C@@H]3NC(=O)Nc2ccc(Oc3ccccc3)cc2)cc1 ?
HEK293 tox: 32µM*; FLuc inh: inactive; NPR1 antag: inconclusive; 3T3 cytotox: inconclusive

How did O=C(NC1CCCC1)N1CCN(c2nccc(Nc3ccccc3F)n2)CC1 do in these assays?
HEK293 tox: 45µM*; 3T3 cytotox: inconclusive

Results for CN(C(=O)c1ccccc1Cl)C1CCCc2ccccc21 (stereo unspecified) ?
HEK293 tox: inconclusive; FLuc inh: inactive; NPR1 antag: -1%[70.6 µM]; 3T3 cytotox: -24%[138 µM]

How did COc1cccc(CC(=O)N2CC(Oc3ccc(-c4nc(-c5ccccc5)no4)cc3)C2)c1 do in these assays?
HEK293 tox: 13µM*; FLuc inh: 8.9µM*; NPR1 antag: 3.5µM*; 3T3 cytotox: inconclusive

Results for Cc1ccsc1C(=O)NC1CCN(c2cc(-c3ccc(Cl)cc3)[nH]n2)C1 (stereo unspecified) ?
HEK293 tox: 50µM*; FLuc inh: inactive; NPR1 antag: -23%; 3T3 cytotox: inconclusive

Results for O=C(Cn1nc2c(cc1=O)CCCC2)N1CCN(Cc2ccccc2Cl)CC1 ?
HEK293 tox: inconclusive; FLuc inh: inactive; NPR1 antag: 7%; 3T3 cytotox: 28µM*

Results for CCC1=Nc2cc(C(=O)NCCC(C)C)ccc2Sc2ccc(Br)cc21 ?
HEK293 tox: inconclusive; FLuc inh: inactive; NPR1 antag: -1%; 3T3 cytotox: inconclusive

How did CN(C)c1ccc(NC(=O)c2cc(-c3ccc(C(F)(F)F)cc3)nc3c2cnn3C)cc1 do in these assays?
HEK293 tox: -3%; 3T3 cytotox: -31%

Results for COc1ccccc1-c1cc(C(=O)NCc2cccc(C(F)(F)F)c2)nn2cnnc12 ?
HEK293 tox: 40µM*; 3T3 cytotox: inconclusive

What do the screens show for `CN(C)CCC(=O)N1Cc2ccccc2CC2(CCCN2Cc2cccnc2)C1` (stereo unspecified)?
HEK293 tox: 0%; 3T3 cytotox: 4%

How did CCCc1ccc2oc(C(=O)N(C)Cc3snnc3C)c(C)c2c1 do in these assays?
HEK293 tox: 40µM*; FLuc inh: inconclusive; NPR1 antag: 1%; 3T3 cytotox: inconclusive

How did CCCOc1cc(C)c2c(c1C)C[C@H](C(C)C(=O)NCc1ccc(OC)cc1)CC2 (stereo partly specified) do in these assays?
HEK293 tox: -7%[172 µM]; FLuc inh: inactive; NPR1 antag: 5%[70.6 µM]; 3T3 cytotox: -16%[138 µM]

What do the screens show for `Cc1ccc(CN2CCCC(c3nc(C(C)C)no3)CCNC(=O)CC2)s1` (stereo unspecified)?
HEK293 tox: inconclusive; FLuc inh: inactive; NPR1 antag: -17%; 3T3 cytotox: inconclusive

How did CCCN(CC1CC1)C(=O)CCC1CCCN(S(=O)(=O)c2ccc(C)cc2)C1 (stereo unspecified) do in these assays?
HEK293 tox: 40µM*; FLuc inh: inactive; NPR1 antag: -22%; 3T3 cytotox: inconclusive

What do the screens show for `CN1CCN(c2ccc(-c3noc([C@@H]4CCCN4C4CCCCC4)n3)cn2)CC1`?
HEK293 tox: 79µM*; FLuc inh: inactive; NPR1 antag: 2%[70.6 µM]; 3T3 cytotox: 79µM*

Results for CCOCCCNC(=O)C1CCCN1Cc1cccc(-c2cccc(OC)c2)c1 (stereo unspecified) ?
HEK293 tox: 25µM*; 3T3 cytotox: 32µM*

How did CNC(=O)c1cc(C2CC2)nc2onc(C3CCCN(C(C)=O)C3)c12 (stereo unspecified) do in these assays?
HEK293 tox: -9%[172 µM]; 3T3 cytotox: 3%[138 µM]

Results for Cc1ccc(-c2nc(C(=O)NCc3ccc(Cl)cc3)no2)cc1 ?
HEK293 tox: -6%; FLuc inh: inactive; NPR1 antag: 2%; 3T3 cytotox: -24%

What do the screens show for `O=C(N1CC(N(Cc2ccncc2)CC2CC2)C1)C1(c2ccccc2)CC1`?
HEK293 tox: -14%; 3T3 cytotox: -27%

What do the screens show for `CN(C)CCNC(=O)c1nc2nc(-c3ccccc3)c(-c3ccccc3O)cc2n1C`?
HEK293 tox: inconclusive; FLuc inh: inactive; NPR1 antag: inconclusive; 3T3 cytotox: 79µM*

Results for COCCC1(N(C)C)CCN(C(=O)c2ccccn2)CC1 ?
HEK293 tox: inactive; 3T3 cytotox: inactive

How did O=C(c1ccc(F)cc1)N1CCCN(c2cc(-c3ccc(F)cc3)[nH]n2)CC1 do in these assays?
HEK293 tox: inconclusive; FLuc inh: inactive; NPR1 antag: -1%; 3T3 cytotox: -24%

How did COc1ccc2[nH]c(C(=O)NC3CCc4nn(C)c(=O)n4CC3)cc2c1 (stereo unspecified) do in these assays?
HEK293 tox: -1%; FLuc inh: inactive; NPR1 antag: 8%; 3T3 cytotox: -2%

Results for O=C(c1ccccc1Cl)N1CCC(n2cc(-c3nc(-c4ccccc4)no3)nn2)CC1 ?
HEK293 tox: inconclusive; FLuc inh: inactive; NPR1 antag: inconclusive; 3T3 cytotox: -24%

Results for O=C(NC1CCN(c2cc(-c3ccc(Cl)cc3)[nH]n2)C1)c1ccccc1Br (stereo unspecified) ?
HEK293 tox: 28µM*; FLuc inh: inactive; NPR1 antag: inconclusive; 3T3 cytotox: 35µM*

Results for CN1CCCC1CCNc1nccc(-c2cnn(-c3ccc(F)cc3)c2)n1 (stereo unspecified) ?
HEK293 tox: 45µM*; FLuc inh: inconclusive; NPR1 antag: 3%; 3T3 cytotox: inconclusive

How did NCCc1cccc(CN2CCCC(COc3ccccc3F)C2)c1 (stereo unspecified) do in these assays?
HEK293 tox: inconclusive; FLuc inh: inactive; NPR1 antag: -1%; 3T3 cytotox: 35µM*

What do the screens show for `Cc1cn2nc(C(=O)Nc3ccc4c(c3)OCCO4)cc2c(N2CCSCC2)n1`?
HEK293 tox: inconclusive; FLuc inh: 11µM*; NPR1 antag: -27%; 3T3 cytotox: -15%

Results for O=C(Nc1cnc2c(c1)CCC2)c1cccc(F)c1 ?
HEK293 tox: -29%; 3T3 cytotox: inconclusive

How did Cc1ccccc1C(=O)N1CCC2(CC1)CC(c1cccc(C(F)(F)F)c1)=NO2 do in these assays?
HEK293 tox: 32µM*; 3T3 cytotox: inconclusive

Results for Fc1ccc(-c2cnc3n2C[C@H](CN(Cc2ccccc2)Cc2ccccc2)OC3)cc1 ?
HEK293 tox: 35µM*; FLuc inh: inactive; NPR1 antag: -20%[70.6 µM]; 3T3 cytotox: 28µM*

What do the screens show for `Oc1ccc(CN2CC(CNc3ccccc3)C3(C2)CN(c2ccccc2)C3)cc1` (stereo unspecified)?
HEK293 tox: 40µM*; FLuc inh: inactive; NPR1 antag: -22%[70.6 µM]; 3T3 cytotox: 25µM*

What do the screens show for `C#CCNC(=O)C[C@@H]1c2nc(NC(=O)N3CCOCC3)sc2C[C@@H]2[C@](C)(CO)[C@H](O)CC[C@]21C`?
HEK293 tox: -6%; FLuc inh: inactive; NPR1 antag: -7%; 3T3 cytotox: -16%

Assay outcomes from PubChem BioAssay.
